According to PubChem BioAssay AID623868 (Vanderbilt High Throughput Screening Facility, 2012):
Among all 2,100 compounds or so, about 760 (36%) were called active. The list is a sample of the results. Unmarked numbers belong to inactive results.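 The calls were made as follows: active = thallium-flux fluorescence traces judged by eye to show enhanced or reduced glutamate response, manual score 1 or -1, so both directions (some results past the limit were not filed as active); inactive = the rest, including fluorescent or raised-baseline compounds.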

Assay: non-GIRK thallium flux modulation in mGlu8 cells, confirmation, counter-screen for GIRK activator project, cell-based, HEK-293 rmGlu8, no GIRK (AID 623868);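 also: extra codes mark interference with 3 for fluorescent and 4 for baseline rise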
Details: thallium flux fluorescence, at 10 µM, actives lie on both sides, codes: 1 enhancer, -1 blocker, 0 none, thallium stimulus containing EC20 glutamate

Structure (SMILES)	manual score
Cc1ccc(NCC(=O)Nc2cccc(S(=O)(=O)N(C)C)c2)c(Cl)c1	0
CC(C)CNC(=S)NNC(=O)c1csc2c1CCC(C)C2 (configuration not stated)	0
CCCn1c(=N)c(C(=O)NCc2ccc3c(c2)OCO3)cc2c(=O)n3cccc(C)c3nc21	0
O=C(NC(=S)Nc1ccc2c(c1)OCCO2)c1ccccc1	1 (active)
COc1cccc(/C=N/n2c(=S)n(C)c3ccccc32)c1OC	0
Cc1onc(-c2ccccc2)c1C(=O)NC(=S)Nc1sc2c(c1C#N)CCCC2	1 (active)
O=C(NC(=S)N1CCCCC1)C12CC3CC(CC(C3)C1)C2	1 (active)
O=C1c2ccsc2SCCN1Cc1c(Cl)cccc1Cl	0
C=CCn1c(=S)[nH]c2ccccc2c1=O	1 (active)
CCC(C)(C)NC(=O)C(c1ccc(F)cc1)N(Cc1ccco1)C(=O)c1cnccn1 (configuration not stated)	0
CCc1c(O)nc(SCC(=O)Nc2ccc(OC)cc2)n(C2CCCCC2)c1=O	0
Clc1ccc(/C=N/Nc2nc(Cl)nc3ccccc23)cc1	0
CC1=C(n2nnc3ccccc32)C(c2ccccc2)C(C#N)=C(N)O1 (configuration not stated)	0
O=C(Nc1ccncc1)c1ccc2c(c1)C(=O)N(C1CCCCC1)C2=O	0
Oc1c(Cl)cc(Cl)c2c1NCCC2	0
Cc1cccc(S(=O)(=O)Nc2cccc3c2C(=O)c2ccccc2-3)c1	1 (active)
CC(=O)Nc1ccc(SCC(=O)c2cc(C)n(-c3ccccc3F)c2C)cc1	0.5
Cc1ccccc1Cn1c(-c2cncs2)nc2ccccc21	0
COc1cccc2sc(Nc3nnc(-c4cccs4)o3)nc12	1 (active)
Cc1cccc(NC(=S)NNC(=O)c2csc3c2CCC(C)C3)c1 (configuration not stated)	1 (active)
CCN(C(=O)COc1cc(=O)n(CC)c2ccccc12)c1cc(Cl)ccc1OC	0
O=C(COc1ccccc1)NC(=S)Nc1ccc2c(c1)Cc1ccccc1-2	0
CCOC(=O)c1c2n(c3c(NCc4ccccc4)ncnc13)CCCC2	-1 (active)
COc1ccc(OCC(=O)NNC(=O)C(=O)Nc2ccc(C)cc2)cc1	1 (active)
CCc1cc(C(=O)NNC(=S)Nc2cccc(C)c2)cs1	1 (active)
O=C(c1ccccc1CCc1ccccc1)N1CCN(c2ccccn2)CC1	0

Structure (SMILES)	manual score
CCc1cc2cc(C)ccc2nc1SCC(=O)N1CCN(C(=O)c2ccco2)CC1	0
COc1cc(/C=C(/C#N)c2ccc(F)cc2)ccc1OCc1ccc(C(=O)O)o1	-1 (active)
CCCOc1ccc(/C=N/NC(=O)C(=O)Nc2ccccn2)cc1	1.5
CC1CCCC(NC(=O)Nc2cccs2)C1C (configuration not stated)	0
c1ccc2c(c1)oc1c(N3CCN(Cc4ccc5c(c4)OCO5)CC3)ncnc12	0
CN(C)c1nc2ccccc2c(N)c1-c1ccccc1	0
S=C(Nc1ccc(Cl)cc1Cl)Nc1ccccc1Oc1ccccc1	1 (active)
O=C(N1CCCCC1)N1CCN(C(=O)N(c2ccccc2)c2ccccc2)CC1	0
Cc1c(C(=O)O)c(=S)sn1CCOc1ccccc1	-1 (active)
CCCOC(=O)c1ccc(NC(=O)c2ccoc2C)cc1	0
COc1cccc(NC(=S)N/N=C2/CCCCc3ccccc32)c1	1 (active)
COC(=O)c1sc(NC(=S)NC(=O)c2ccccc2Cl)nc1C	1 (active)
O=C(CCn1c(=O)oc2ccccc21)N1CCN(c2ccccc2Cl)CC1	0
O=C(Nc1ccc(Br)cc1)C1CCC(=O)N1Cc1ccccc1Cl (configuration not stated)	0
Cc1ccccc1NC(=S)c1nc2ccccc2[nH]1	1 (active)
SC(COCc1ccccc1)CN1CCN(Cc2ccc3c(c2)OCO3)CC1 (configuration not stated)	0
CCCc1nc2scc(-c3ccccc3)c2c(=O)n1N	0
COC(=O)c1ccc(NC(=S)NC(=O)c2cc(-c3ccccc3)nc3ccccc23)cc1	1 (active)
COc1cccc(C(=O)NC(=S)Nc2ccc([N+](=O)[O-])cc2C)c1	1 (active)
CCc1ccc2c(c1)C1(NN=C(c3cccc4ccccc34)S1)C(=O)N2 (configuration not stated)	0
NC1=NC2(CCCCC2)n2c(nc3ccccc32)N1	0
O=C(Oc1ccccc1C(=S)N1CCCCC1)c1cc([N+](=O)[O-])cc([N+](=O)[O-])c1	0
Cc1ccccc1Cn1c(=N)n(CC(O)c2ccco2)c2ccccc21 (configuration not stated)	0
CCCCCCCC1CC(CSC(=N)N)OC1=O (configuration not stated)	0
Cc1ccc(NC(=O)Cc2ccccc2Cl)cc1S(=O)(=O)N(C)C	0
COc1ccc(C(=O)NC(=S)N2CCCCC2)cc1	1 (active)

Structure (SMILES)	manual score
Cc1cc(C)c2oc(-c3ccc(C)c(NC(=S)NC(=O)c4cccs4)c3)nc2c1	1 (active)
O=C(NNC(=S)Nc1cccc(C(F)(F)F)c1)c1cccc(Cl)c1	0
O=C(Cc1ccccc1)N/N=C/c1cccn1-c1ccc([N+](=O)[O-])cc1	0
CN(CCNC(=O)c1cc2c(=O)n(C)c3ccccc3c2n1C)Cc1ccccc1	0
O=C(NCCCCNC(=O)c1cccnc1)c1cccnc1	0
CSC1=NSC2=NC(=O)/C(=C/c3coc4ccccc4c3=O)C(=N)N12	3
COc1ccc(-c2nnc3sc(C4CCCCC4)nn23)cc1OC	-0.5
O=C1/C(=C\c2ccccn2)SC(=S)N1Nc1ncc(C(F)(F)F)cc1Cl	0
CN=C1c2c(-c3ccccc3)c3cc(OC)ccc3n2CCN1C	0
O=S(=O)(c1ccccc1)N1CCN(C(=S)Nc2ccc(F)cc2)CC1	0
O=C1CC(C(=O)Nc2ccc(Br)cc2)C2(CCCC2)O1 (configuration not stated)	0
CCCc1cc(=O)n2[nH]c(-c3ccc(Br)cc3)cc2n1	0
CN(C)CCCN1C(=O)c2oc3ccccc3c(=O)c2C1c1cccs1 (configuration not stated)	1 (active)
C=CCn1c(=S)[nH]c2ccc(Br)cc2c1=O	1 (active)
CCOc1ccc(C(=O)NC(=S)N(Cc2ccccc2)Cc2ccccc2)cc1	1 (active)
CCCCNC(=S)N/N=C1\C(=O)c2cccc3cccc1c23	1 (active)
COC(=O)c1sc(N2C(=O)C(O)=C(C(=O)c3ccc(C)o3)C2c2ccc(F)cc2)nc1C (configuration not stated)	-1 (active)
O=C(NC(=S)Nc1ccc(N2CCOCC2)cc1)c1ccco1	1 (active)
Cc1cc(C=C2C(=O)c3ccccc3C2=O)c(C)n1-c1ccccc1	3
O=C(CCCCn1c(=O)c2ccccc2n(CC(=O)NC2CCCC2)c1=O)NCc1ccco1	0
COc1ccc(NC(=S)SC)cc1OC	0
COCc1nnc(NC(=O)C(C)C)s1	0
O=C(/C=C/c1ccccc1)NC(NC(=S)Nc1cccc(Cl)c1)C(Cl)(Cl)Cl (configuration not stated)	0
CCN1CCN(C(=O)c2ccc3c(=O)n(C4CCCC4)c(=S)[nH]c3c2)CC1	0
S=C(N/N=C/c1ccc(Cl)cc1)N1CCOCC1	1 (active)
